Assay results from PubChem BioAssay AID1159580 (chemical genetic matrix, 2015).
Values joined by “and” are separate entries in the source; they are usually repeats but may differ in a detail not shown here. Equal entries are not always repeated. Screen size: about 5,500 compounds; about 2,000 (36%) were called active. Not shown: some 18% with an inconclusive outcome. Rule as the data show it: active = normalized growth mostly below about 0.91 (no sharp cut-off); inconclusive = no clear call, values can overlap the other calls; inactive = mostly above about 0.92. The list shows a part of the results.

Assay: chemical genetic growth profiling, strain panel (AID 1159580);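 also: tested at 20 µM; growth read once vehicle control cultures reached saturation at 30 °C; 1 = growth at the plate median or of vehicle wells; lower values mean less growth of the strain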
Settings: S. cerevisiae deletion strains, growth OD

Measured: normalized growth

C[C@@H]1CC2C3CCC4=CC(=O)C=C[C@]4(C)[C@@]3(F)[C@@H](O)C[C@]2(C)[C@@]1(O)C(=O)COP(=O)(O)O (stereo partly drawn)
inactive: locus YAL021C, strain ccr4, hits give low values 0.961 | locus YAL026C, strain drs2, hits give low values 0.985 | locus YAL030W, strain snc1, hits give low values 0.996 | locus YBL061C, strain skt5, hits give low values 0.978 | locus YBR009C, strain hhf1, hits give low values 0.976 | locus YBR021W, strain FUR4, hits give low values 1.02 | locus YBR023C, strain chs3, hits give low values 0.981 | locus YBR171W, strain sec66, hits give low values 0.944 | locus YBR229C, strain ROT2, hits give low values 1 | locus YBR231C, strain swc5, hits give low values 0.955 | locus YBR279W, strain paf1, hits give low values 0.989 | locus YCL011C, strain gbp2, hits give low values 0.997 | locus YCL016C, strain dcc1, hits give low values 1.02 | locus YCL029C, strain bik1, hits give low values 1.01 | locus YCL061C, strain MRC1, hits give low values 0.971 | locus YCL069W, strain vba3, hits give low values 0.996 | locus YCR088W, strain abp1, hits give low values 0.975 | locus YDL005C, strain med2, hits give low values 0.987 | locus YDL035C, strain GPR1, hits give low values 1.03 | locus YDL040C, strain nat1, hits give low values 0.964 | locus YDL074C, strain BRE1, hits give low values 1.02 | locus YDL101C, strain DUN1, hits give low values 1.01 | locus YDL134C, strain PPH21, hits give low values 1.02 | locus YDL185W, strain tfp1, hits give low values 1 | locus YDL192W, strain arf1, hits give low values 1.01 | locus YDR001C, strain nth1, hits give low values 0.94 | locus YDR069C, strain doa4, hits give low values 0.942 | locus YDR101C, strain arx1, hits give low values 0.996 | locus YDR137W, strain rgp1, hits give low values 0.97 | locus YDR159W, strain sac3, hits give low values 0.961 | locus YDR162C, strain NBP2, hits give low values 1.02 | locus YDR195W, strain ref2 0.936 | locus YDR297W, strain sur2, hits give low values 0.979 | locus YDR318W, strain mcm21, hits give low values 0.992 | locus YDR334W, strain swr1, hits give low values 0.943 | locus YDR335W, strain msn5, hits give low values 0.949 | locus YDR388W, hits give low values 1 | locus YDR392W, strain spt3, hits give low values 1.06 | locus YDR502C, strain sam2, hits give low values 1.01 | locus YEL003W, strain gim4, hits give low values 0.98 | locus YEL037C, strain rad23, hits give low values 0.978 | locus YEL061C, strain CIN8 (second series), hits give low values 0.961 | locus YEL061C, strain CIN8, hits give low values 1.01 | locus YER015W, strain faa2, hits give low values 0.98 | locus YER016W, strain bim1, hits give low values 1.02 | locus YER110C, hits give low values 1.01 | locus YER111C, strain swi4, hits give low values 0.98 | locus YER155C, strain BEM2 (second series), hits give low values 0.972 | locus YER155C, strain BEM2, hits give low values 1.01 | locus YER167W, strain BCK2, hits give low values 1.01 | locus YFR010W, strain ubp6, hits give low values 0.936 | locus YGL078C, strain dbp3, hits give low values 1.01 | locus YGL086W, strain mad1, hits give low values 1.02 | locus YGL167C, strain pmr1, hits give low values 0.954 | locus YGL173C, strain kem1, hits give low values 1 | locus YGL227W, strain vid30, hits give low values 0.972 | locus YGL240W, strain doc1, hits give low values 0.957 | locus YGL248W, strain PDE1, hits give low values 0.998 | locus YGL253W, strain hxk2, hits give low values 0.99 | locus YGR135W, strain pre9, hits give low values 1 | locus YGR229C, strain SMI1, hits give low values 1.01 | locus YGR252W, strain gcn5, hits give low values 0.929 | locus YHR013C, strain ard1, hits give low values 1 | locus YHR027C, strain rpn1, hits give low values 0.982 | locus YHR030C, strain SLT2, hits give low values 1.01 and 0.995 | locus YHR079C, strain IRE1 (second series), hits give low values 0.992 | locus YHR079C, strain IRE1, hits give low values 1 | locus YHR094C, strain hxt1, hits give low values 1 | locus YHR129C, strain ARP1, hits give low values 1.01 | locus YHR142W, strain chs7, hits give low values 0.976 | locus YHR200W, strain rpn10, hits give low values 1 | locus YIL066C, strain RNR3, hits give low values 1.03 | locus YIL073C, strain SPO22, hits give low values 1.02 | locus YIL125W, strain kgd1, hits give low values 0.994 | locus YIR030C, strain dcg1, hits give low values 1.01 | locus YJL092W, strain hpr5, hits give low values 0.987 | locus YJL095W, strain BCK1 (second series), hits give low values 0.982 | locus YJL095W, strain BCK1, hits give low values 1.01 and 0.997 | locus YJL115W, strain asf1, hits give low values 0.959 | locus YJL129C, strain trk1, hits give low values 0.942 | locus YJL134W, strain LCB3, hits give low values 1.01 | locus YJL154C, strain vps35, hits give low values 0.952 | locus YJL164C, strain tpk1, hits give low values 1.02 | locus YJL166W, strain qcr8, hits give low values 0.917 | locus YJL168C, strain set2, hits give low values 0.992 | locus YJL187C, strain SWE1 (second series), hits give low values 1.01 | locus YJL187C, strain SWE1, hits give low values 0.988 | locus YJR043C, strain POL32, hits give low values 1.02
